Sampled rows, rich in hits. Any-hit rate of the full collection: about 4%.
Mtb FBA inh: Mtb fructose-bisphosphate aldolase inhibition. 360,000 tested, 2.3% active. AID 588726. inhibition, % at 1 µM. purified M. tuberculosis FBA, fluorescence read-out; in the data active = inhibition above about 27%
RecA splice inh: blocks M. tuberculosis RecA intein splicing | P9WHJ3 | cell-free RecA intein splicing, fluorescence | inhibition, % (concentration not given with the values) | 290,000 tested, 0.75% active; in the data active = inhibition above about 30%
Rv3671c inh: Rv3671c (M. tuberculosis) protease inhibition. P9WHR9. inhibition, % at 5.96 µM. 320,000 tested, 0.048% active. AID 2606; in the data active = inhibition above about 38%;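 note: extracellular domain of Rv3671c used as enzyme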
UGM FP inh: inhibitors of M. tuberculosis UDP-galactopyranose mutase. 320,000 tested, 0.06% active. inhibition, % at 10 µM. AID 504406. P9WIQ1. purified UGM, fluorescence polarization probe displacement; in the data active = inhibition above about 10%, passing the limit was not always enough
Target sequence (P9WIQ1 whole entry, looked up): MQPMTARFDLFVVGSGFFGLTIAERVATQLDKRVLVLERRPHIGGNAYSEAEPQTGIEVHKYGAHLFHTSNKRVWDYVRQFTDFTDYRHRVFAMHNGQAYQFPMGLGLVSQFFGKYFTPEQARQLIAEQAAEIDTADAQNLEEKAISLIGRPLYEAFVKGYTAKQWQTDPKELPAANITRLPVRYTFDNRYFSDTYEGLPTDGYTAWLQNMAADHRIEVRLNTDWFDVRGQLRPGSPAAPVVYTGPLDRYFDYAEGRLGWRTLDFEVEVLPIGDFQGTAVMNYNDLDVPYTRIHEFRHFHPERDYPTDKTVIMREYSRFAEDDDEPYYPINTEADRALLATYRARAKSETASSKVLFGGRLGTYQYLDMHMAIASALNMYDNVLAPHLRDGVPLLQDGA
Mtb bLac sens: beta-lactam sensitization of Mtb H37Rv. M. tuberculosis H37Rv growth with meropenem, percent inhibition. inhibition, % at 25 µM. 330,000 tested, 0.27% active; call rule not given here;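 note: growth measured after seven days incubation then overnight dye step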
GDH-TPI counter: GDH-TPI coupled enzyme inhibition counter-screen. 360,000 tested, 1.2% active. inhibition, % at 4.8 µM. GDH-TPI coupled enzyme counterscreen, NADH absorbance; in the data active = inhibition above about 30%
Each line names hits and unclear results; the compound was inactive in the other large screens.

Cc1cc(NC(=O)COC(=O)c2nccnc2N)n(-c2ccccc2)n1	Mtb FBA inh 129
COc1cc2cc(CCCOC(=O)c3ccco3)oc(=O)c2cc1OC	none (no result: RecA splice inh)
COC(=O)/C=C1\S/C(=N/N=C/c2ccco2)NC1=O	GDH-TPI counter 33
O=C(Nc1ccc(O)cc1)/C(=C/c1ccco1)NC(=O)c1ccccc1	GDH-TPI counter 39.9
COCCCN1C(=O)C(=O)/C(=C(/O)c2ccc(OCC(C)C)cc2C)C1c1cccnc1 (stereo unspecified)	GDH-TPI counter 44
CC1CCCN(C(=O)c2ccc(NC(=O)CC3SC(N4CCCC4)=NC3=O)cc2)C1 (stereo unspecified)	none
Cc1cccc(Nc2nc(N)c([N+](=O)[O-])c(N3CCN(C)CC3)n2)c1	GDH-TPI counter 33
C1CCN(c2nc3nonc3nc2NCC2CCOCC2)CC1	GDH-TPI counter 52
CC(C)NC(=O)N(C)C[C@@H]1Oc2c(NC(=O)C3CCOCC3)cccc2C(=O)N([C@@H](C)CO)C[C@H]1C	none (no result: RecA splice inh)
CC(C)c1nc(N2CCN(C(=O)c3ccccc3)CC2)c(C#N)c2c1COC(C)(C)C2	none
CN(C)/C=C/C(=O)c1nnn(C2CCCCC2)c1NC1CCCCC1	GDH-TPI counter 38.5
CCS(=O)(=O)C1=NSC2=NC(=O)/C(=C\c3ccc(OC(=O)c4ccco4)cc3)C(=N)N21	none
CC(CNC(=O)c1ccc(OC2CCN(Cc3ccccn3)CC2)cc1)c1ccccc1 (stereo unspecified)	none
Cc1ccc(NC2=CC(=O)C(=O)c3ccccc32)c(C)c1	none (no result: RecA splice inh)
C=C1[C@@H](O)[C@H](Cc2ccccc2)N(Cc2ccccc2Br)S1(=O)=O	none (no result: RecA splice inh, Rv3671c inh, UGM FP inh, Mtb bLac sens)
CCOC(CCNC(=O)CCC(=O)Nc1ccc2nc(N3CCN(C)CC3)cc(C)c2c1)OCC	none
COc1ccc2oc(=N)c(C(=O)NCc3ccccc3)cc2c1	none (no result: Rv3671c inh)
COc1ccc(C(=O)NCCCn2ccnc2)cc1[N+](=O)[O-]	GDH-TPI counter 32
CC(=O)c1ccc(N(CC(=O)NC2CCS(=O)(=O)C2)S(=O)(=O)c2ccc(Cl)cc2)cc1 (stereo unspecified)	none (no result: RecA splice inh)
COc1ccc(-n2c(C)cc(C=O)c2C)cc1Cl	none
O=C1OC(/C=C/c2ccccc2)=NC/1=C/C=C/c1ccccc1	GDH-TPI counter 32.0
CC(=O)N1N=C(c2cccc(NS(C)(=O)=O)c2)CC1c1cccs1 (stereo unspecified)	GDH-TPI counter 65
COc1ccccc1C(=O)NC(=O)COC(=O)c1nccnc1N	Mtb FBA inh 144 (no result: RecA splice inh)
Cc1ccc(S(=O)(=O)Oc2ccccc2/C=N/Nc2ccc(C(=O)O)cc2)cc1	GDH-TPI counter 51
CCOC(=O)C1(Cc2ccc(Cl)cc2)CCN(C(C)Cc2ccc(O)c(OC)c2)CC1 (stereo unspecified)	none
CC(CC(=O)Nc1ccc2c(c1)c(=O)n(C)n2-c1ccc2ccccc2c1)C(F)(F)F (stereo unspecified)	none (no result: RecA splice inh, Rv3671c inh, UGM FP inh, Mtb bLac sens)
Cc1ccc2[nH]c(C)c(/C=N/Nc3nc4ccccc4s3)c2c1	GDH-TPI counter 38.3
O=C1CSc2ccccc2N1	none (no result: RecA splice inh, Rv3671c inh, UGM FP inh, Mtb bLac sens)
Cc1ccc(SC/C(O)=C(\C#N)c2nc3ccccc3s2)cc1	GDH-TPI counter 32
CCc1ccc2oc(-c3ccc(OC)cc3)cc(=Nc3c(C)n(C)n(-c4ccccc4)c3=O)c2c1	Mtb FBA inh active
CSc1nc2nccc(-c3ccc(-c4ccccc4)cc3)n2n1	Mtb FBA inh 153
Cc1[nH]c2ccccc2c1CCCO	none (no result: Mtb FBA inh, Rv3671c inh, GDH-TPI counter)
CC(=O)c1cccc(Nc2cc(C)nc3ccccc23)c1	GDH-TPI counter 32
N#CC1(NC(=O)COC(=O)c2ccc(Cl)nc2)CCCCC1	none
CCOC(=O)c1ccc(NC(=O)/C=C/c2cccs2)cc1	GDH-TPI counter 32
Brc1ccc(-c2nc3ccccc3s2)s1	none
CCCSc1nnc(Sc2nnnn2-c2ccccc2)s1	RecA splice inh 47
Cc1ccc(C(=O)Nc2nccs2)s1	none
NCc1csc(Nc2ncccn2)n1	none (no result: RecA splice inh, Rv3671c inh, UGM FP inh, Mtb bLac sens)
Cc1ccc(NC(=O)CSCC(=O)OC(C)C(=O)Nc2ccc(S(N)(=O)=O)cc2)c(C)c1 (stereo unspecified)	none
Cc1nc2c(C(=O)Nc3ccc(N4CCCC(O)C4)cc3)snc2c(=O)[nH]1 (stereo unspecified)	GDH-TPI counter 44
CN[C@H]1C[C@H]2c3cc(N4CCN(C)CC4)ccc3CCN2C(=O)[C@H]1[C@H](C)O	none (no result: RecA splice inh, Rv3671c inh, UGM FP inh, Mtb bLac sens)
C=CCn1c(-c2cccc(OC)c2)nc2nc3ccccc3nc21	GDH-TPI counter 54
COc1ccc(C(=O)OC(C)CN2CCOCC2)cc1 (stereo unspecified)	none
COc1ccc(N2C(=O)NC(=O)/C(=C/c3cccc(OC(=O)c4cccs4)c3)C2=O)cc1Cl	Mtb bLac sens inconclusive (no result: Mtb FBA inh, GDH-TPI counter)
CC(=O)Nc1ccccc1NC(=O)C/C(C)=N/NC(=O)c1ccc([N+](=O)[O-])c(Cl)c1	none
C/C=C/c1ccc(OCC(=O)OCc2csc(CC(=O)Nc3ccccc3C)n2)c(OC)c1	none
CC(Cl)C(=O)NC(=O)NC12CC3CC(CC(C3)C1)C2 (stereo unspecified)	none
COc1ccc(-c2c(-c3ccc(OC)c(F)c3)c3ccccc3n2C)cc1	Mtb FBA inh 37 (no result: RecA splice inh)
COc1ccc(CCNC(=O)c2c(N)n(CCN3CCOCC3)c3nc4ccccc4nc23)cc1	none
COc1ccc(OC)c(N2CC(O)=C(c3nc4ccccc4s3)C2=N)c1	GDH-TPI counter 35.8
COc1ccc(Oc2c(C(F)(F)F)oc3cc(OCC(=O)O)ccc3c2=O)cc1	none
O=C(NN=Cc1ccc(OC(F)F)cc1)c1ccc(NS(=O)(=O)c2cccs2)cc1	GDH-TPI counter 33 (no result: RecA splice inh)
CCOc1cc(/C=C2\C(=O)N(c3cccc(C(=O)O)c3)N=C2C(F)(F)F)ccc1OCC(=O)Nc1ccccc1OC	RecA splice inh 33 (no result: Mtb FBA inh, GDH-TPI counter)
CN(Cc1cnc2nc(N)nc(N)c2n1)c1ccc(C(=O)NC(CCC(=O)O)C(=O)O)cc1C(F)(F)F (stereo unspecified)	Mtb FBA inh 33.1 (no result: RecA splice inh, Rv3671c inh, UGM FP inh, Mtb bLac sens)
O=C(O)c1cc2ncc(CCO)cn2n1	none
O=C(O)c1cccc(Nc2c3ccccc3nc3ccccc23)c1	Mtb FBA inh 124
O=C(NC1CCCCC1)c1ccc(-c2cccc([N+](=O)[O-])c2)o1	none
O=C(O)c1cccc(NC2=C(Cl)C(=O)c3ccccc3C2=O)c1	none (no result: RecA splice inh, Rv3671c inh, UGM FP inh, Mtb bLac sens)
CCOC(=O)C1CCCN(C(=O)c2cccc(C(F)(F)F)c2)CC1 (stereo unspecified)	none (no result: RecA splice inh, Rv3671c inh, UGM FP inh, Mtb bLac sens)
C/C(=N\NC(=O)c1ccccc1)c1c(O)n(C2CCCCC2)c(=O)[nH]c1=O	Mtb bLac sens inconclusive, GDH-TPI counter 38
CC(=O)Nc1cncc(-c2ccc(CN(C)C)cc2)n1	none (no result: RecA splice inh, Rv3671c inh, UGM FP inh, Mtb bLac sens)
CCCNC(=O)c1c(N)n(Cc2ccc3c(c2)OCO3)c2nc3ccccc3nc12	none
CCOC(=O)C1(C)CCN1C(=O)c1ccccc1Br (stereo unspecified)	none (no result: RecA splice inh, Rv3671c inh, UGM FP inh, Mtb bLac sens)
Nc1ncnc2c1ncn2[C@@H]1O[C@H](C(=O)N[C@H]2c3ccccc3C[C@H]2OC=O)[C@@H](O)[C@H]1O	none (no result: RecA splice inh, Rv3671c inh, UGM FP inh, Mtb bLac sens, GDH-TPI counter)
CN(C)c1ccc(C2N(c3ccc(F)cc3)C(=O)C3CCCN32)cc1 (stereo unspecified)	GDH-TPI counter 40
CCCCN(CC)CCNC(=O)CCC(=O)Nc1ccc2nc(N3CCN(C)CC3)cc(C)c2c1	Mtb FBA inh 138
COc1ccc(-c2cc(C(=O)c3c(N)n(C)c(=O)n(C)c3=O)c3ccccc3n2)cc1	GDH-TPI counter 35
